PGK inhibitor: qHTS Assay to Find Inhibitors of Phosphoglycerate Kinase; Phosphoglycerate kinase, glycosomal (Trypanosoma brucei brucei), P07378; PGK/GAPDH coupled, Kinase-Glo luminescence, 60 min; Potency, µM (highest dose often 57.5 µM), usual class: inhibitors; actives 0.043% (n = 380,000); AID 602233, 2012; note: nearly all actives have a fitted effect of over 60% in size
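Luminescent ATP detection (Kinase-Glo Plus) follows a 60-minute room-temperature incubation, with wells lacking PGK as controls. Buffer: 100 mM TEA (pH 7.6), 5 mM MgCl2, 0.01% Tween-20. Coupling enzyme GAPDH (100 nM final) supplies unstable 1,3-BPG in-well.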
TDP1 inh: qHTS Assay for Inhibitors of Tyrosyl-DNA Phosphodiesterase (TDP1); Tyrosyl-DNA phosphodiesterase 1 (Homo sapiens), Q9NUW8; recombinant TDP1, AlphaScreen DNA substrate cleavage; Potency, µM (highest dose often 130 µM), usual class: inhibitors; actives 0.28% (n = 350,000); AID 485290, 2010; note: nearly all actives have a fitted effect of over 40% in size
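AlphaScreen read-out: signal falls as enzyme removes the 3' tyrosine-FITC from a 5'-biotinylated DNA oligo (15 nM, 5 min, RT). Enzyme was E. coli-made recombinant Tdp1 at 1 nM, exposed to compound for 15 min beforehand; beads 10 ug/ml, 10 min.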
WRN helicase inh: qHTS for Inhibitors of WRN Helicase | Bifunctional 3'-5' exonuclease/ATP-dependent helicase WRN (Homo sapiens), Q14191 | WRN helicase unwinding, fluorescent forked duplex, kinetic | Potency, µM (doses to about 114 µM), hits mostly inhibitors | actives 0.46% (n = 360,000); note: nearly all actives have a fitted effect of over 55% in size
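WRN at 20 nM final preincubated with compound 15 min at room temperature; reaction started with 100 nM fluorophore/quencher forked duplex oligonucleotide and 2 mM ATP final. Unwinding followed kinetically by red fluorescence (ex 525, em 598 nm).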
FEN1 inh: qHTS Assay for the Inhibitors of Human Flap endonuclease 1 (FEN1). Recombinant FEN1 flap cleavage, fluorescence, 15 min. Potency, µM (titrated, usually from 114 µM), actives largely listed as inhibitors. actives 0.35% (n = 390,000). AID 588795, 2011; note: nearly all actives have a fitted effect of over 65% in size
Target sequence (P39748 whole entry, looked up): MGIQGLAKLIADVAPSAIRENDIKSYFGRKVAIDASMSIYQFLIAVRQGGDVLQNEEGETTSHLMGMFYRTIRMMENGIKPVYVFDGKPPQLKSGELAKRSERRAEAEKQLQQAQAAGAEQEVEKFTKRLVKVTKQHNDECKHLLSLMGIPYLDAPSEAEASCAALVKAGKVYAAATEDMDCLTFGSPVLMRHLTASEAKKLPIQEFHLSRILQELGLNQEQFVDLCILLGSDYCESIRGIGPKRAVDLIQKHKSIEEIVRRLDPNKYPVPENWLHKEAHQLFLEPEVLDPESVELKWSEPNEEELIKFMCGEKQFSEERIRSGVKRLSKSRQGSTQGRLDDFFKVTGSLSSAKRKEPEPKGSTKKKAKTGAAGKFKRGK
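FEN1 at 10 nM preincubated with compounds 15 min at room temperature, then flap DNA substrate added at 50 nM final. Signal read at 0 and 15 min; concentration-response fitted with four-parameter Hill equation.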
PI5P4Ka inh: qHTS for Inhibitors of phosphatidylinositol 5-phosphate 4-kinase (PI5P4K); Phosphatidylinositol 5-phosphate 4-kinase type-2 alpha (Homo sapiens), P48426; PI5P4Kalpha enzyme, ADP-Glo luminescence, 60 min; active compounds read low; max response, %; actives 1.2% (n = 330,000); AID 652105, 2013; active = max response of -50% or lower; inconclusive = between -30% and -50%; inactive = -30% or higher; note: value at the top dose of about 77 µM
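Quantitative HTS of the MLSMR library against PI5P4Kalpha with substrate. ATP added last at 5 microM final; room temperature, 60 minutes. Remaining ATP depleted, ADP converted and read as luminescence.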
Tb PFK inh: qHTS Assay to Find Inhibitors of T. brucei phosphofructokinase; ATP-dependent 6-phosphofructokinase (Trypanosoma brucei brucei), O15648; actives 0.17% (n = 330,000); Potency, µM (highest dose often 57.5 µM), most hits filed as inhibitors; AID 485367, 2010; T. brucei PFK, ADP-Glo luminescence; note: nearly all actives have a fitted effect of over 60% in size
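Compounds were pin-transferred as a titration series up to 57 uM into substrate buffer (0.5 mM F6P, 0.1 mM ATP, pH 8.0), then 1.25 nM PFK was added and reactions ran 45 min before ADP-Glo detection.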
A number is an active result; . = inactive; ? = inconclusive; / = no result shown; [ ] = another dose, or the depositor's remark. Most compounds without a hit are left out; they make up all but 1.5% or so of the library. Unless noted, calls come from the whole dose curve; as a rule, active = well fitted curve in the direction sought with a large enough effect; inconclusive = small, poorly fitted or top-dose-only effect, or another doubt; inactive = no such curve, though single readings can be large; an effect the other way counts as inactive or inconclusive.

SMILES	PGK inhibitor	TDP1 inh	WRN helicase inh	FEN1 inh	PI5P4Ka inh	Tb PFK inh
COc1cccc(C2c3c(ncn(-c4ccccc4C(C)(C)C)c3=N)Oc3ccc4ccccc4c32)c1 (centres undefined)	/	.	/	/	/	/
CC1(O)C(=O)C=C2C=C(c3ccsc3)OC=C2C1=O (centres undefined)	/	.	/	/	/	/
Cc1cc(C(=O)Cn2ncc(Cl)c(Cl)c2=O)c(C)n1CC(F)(F)F	.	.	.	.	-56	.
CC(N)CN (centres undefined)	/	.	/	/	/	/
CCCn1nnc(NC(=S)NC(=O)/C=C/c2ccco2)n1	.	/	?	?	-63.4	.
O=C(O)c1ccccc1OC1=NS(=O)(=O)c2ccccc21	/	.	/	/	/	/
Cc1c(C(=O)OCC2CCCO2)[nH]c2c1C(=O)CC(c1ccco1)C2 (centres undefined)	?	?	39.8µM	?	-76.0	?
CCOC(=O)c1cc(OCc2csc(-c3ccccc3)n2)cc(C(=O)OCC)c1	/	/	/	.	/	/
O=[N+]([O-])c1cccc(/C=C/c2ccccc2)c1	/	/	/	.	/	/
Cc1ccc(C(=O)NCC(=O)OCc2nnc(-c3ccc([N+](=O)[O-])cc3)o2)s1	.	.	.	.	-62	.
COc1ccccc1NC(=O)Nc1ccnn1C1CCCCC1	.	.	.	.	.	.
CCOC(=O)NNc1ccc2nonc2c1[N+](=O)[O-]	?	/	50.1µM	39.8µM	-64.8	.
CC1(C)CC(=O)C2=C(C1)NC(Nc1nc3ccccc3o1)=NC2c1ccccc1 (centres undefined)	/	.	/	.	/	/
COc1cccc(C2=Nn3c(nnc3-c3ccc(OC)c(OC)c3)SC2)c1	/	.	/	/	/	/
CC12CCC3c4ccc(O)c([N+](=O)[O-])c4CCC3C1CCC2=O (centres undefined)	.	/	.	/	-59	/
COc1cc([C@@H]2CC(=O)c3c(O)cc(O)cc3O2)ccc1O	/	.	/	/	/	/
C=CCn1c(CSCc2ccc(Cl)cc2Cl)nnc1SCC(=O)Nc1ccc(C(=O)O)cc1	.	.	.	.	-73.9	.
O=[N+]([O-])c1ccc2c(c1)N([O-])C1(CCCCC1)[N+]2=O	.	.	?	?	-50.8	.
CCCCn1c(=S)[nH]c2c(=O)n(C)c(=O)n(C)c21	.	/	.	/	-73	/
CC(C)OC(=O)c1ccc(NCc2cc(O)ccc2O)cc1	.	/	.	.	.	/
CCCC(=O)OCCNc1cc(SCc2ccco2)c2nonc2c1[N+](=O)[O-]	.	.	35.5µM	.	-60.5	.
CN(C)Cc1nc(-c2cn(C)c3ccccc23)no1	/	.	/	/	/	/
N#C/C(=C\c1ccc(N2CCOCC2)c([N+](=O)[O-])c1)c1nc2ccccc2[nH]1	.	.	.	?	.	.
COc1ccc2[nH]c(O)c(N=NC(=O)c3ccc(NS(=O)(=O)c4cccs4)cc3)c2c1	.	.	?	?	-88	.
O=C(/C=C/c1ccco1)NC(=S)Nc1cc(-c2nc3ccccc3s2)ccc1Cl	.	.	?	.	-56.3	.
SMILES	PGK inhibitor	TDP1 inh	WRN helicase inh	FEN1 inh	PI5P4Ka inh	Tb PFK inh
Cc1ccc(Nc2nc(NCc3ccco3)nc3nccnc23)c(C)c1	/	8.9µM	/	.	/	/
COc1ccc2[nH]c3c(=O)n(Cc4ccc(C(=O)N5CCC(C(N)=O)CC5)cc4)c(=S)[nH]c3c2c1	.	.	.	.	-59	.
O=C(O)CSc1ncnc2scc(-c3ccccc3)c12	.	/	.	.	-76	.
CC(C)(C)C(=O)Nc1ccc(C(=O)Nc2cccc(Oc3ccc(C(=O)O)c(C(=O)O)c3)c2)cc1	.	35µM	.	.	.	21µM
Cc1cc(OC(=O)c2ccc(Cl)cc2Cl)c([N+](=O)[O-])c(=O)[nH]1	.	/	.	.	.	.
N#Cc1ccsc1NC(=O)COC(=O)C1=NNC(=O)CC1	.	.	?	?	-82.3	?
CN(CCCN(Cc1ccc(Cl)cc1)c1ccc(Br)cn1)C(=S)NCCCc1cnc[nH]1	/	/	/	.	/	/
O=C(NCCO)Nc1ccc2nc(-c3ccco3)c(-c3ccco3)nc2c1	/	.	/	/	/	1.9µM
Cc1nc2ccc(C(=O)OC(C)C(=O)c3c(C)[nH]c4ccccc34)cc2nc1C (centres undefined)	/	/	/	.	/	/

From PubChem
